GRIN3A LBD mod – binders of NR3A ligand-binding domain, primary screen, biophysical, differential scanning fluorimetry, uHTS. NR3A LBD differential scanning fluorimetry, Tm shift; 0% = protein alone, 100% = glycine-bound protein. Tm shift relative to glycine control, % at 25 µM. 340,000 compounds, 2.5% hits;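 active = melting temperature shift of at least 10% of the positive control shift, at one fixed dose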
beta cell repl – inducers of MIN6 beta-cell proliferation, primary screen, ATP luminescence, uHTS | MIN6 cells proliferation, ATPlite luminescence, 48 h; cells starved in 0.2% serum; 100% = growth in 10% serum | proliferation, % at 10 µM | 330,000 compounds, 0.29% hits | AID 2380, 2010;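 active = compounds whose signal lies at least 3.5 SD above the mean of all wells on their plate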
p-CIP stab down – p/CIP-EGFP fusion destabilizers, primary screen, fluorescence, F442A cells. decrease of EGFP signal, % at 10 µM. 290,000 compounds, 0.01% hits. 16 h. Q05BA5;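 active = EGFP signal decrease of at least 30% at 10 µM or well 3 SD below plate mean, unless failing retest; inactive = the rest, including hits failing retest or dose response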
FAS TE block – FAS thioesterase domain inhibitors, primary screen, biochemical, fluorescence intensity, uHTS; 360,000 compounds, 0.67% hits; inhibition, % at 15 µM; recombinant FAS-TE, OMFH fluorogenic substrate, fluorescence endpoint; AID 602261, 2012; Fatty acid synthase (Homo sapiens), P49327;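 active = compounds whose normalised, plate-corrected inhibition of enzyme fluorescence in the single-dose primary screen is 50% or more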
MPTP inh – mitochondrial permeability transition pore inhibitors, primary screen, biochemical, isolated mouse mitochondria, absorbance; AID 602449, 2012; Ca2+ swelling absorbance, 30 min; 360,000 compounds, 1.4% hits; inhibition, % at 10 µM;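 active = inhibition of 50% or more, scaled per plate between neutral and stimulator controls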
Numbers stand for hits; i = inactive; nt = no result shown. This is a sample that favours compounds with a hit; in the whole collection about 4.1% have one here.

SMILES	GRIN3A LBD mod	beta cell repl	p-CIP stab down	FAS TE block	MPTP inh
COc1ccc(OC(F)(F)F)cc1CC1(C)C(=O)Nc2ccc(-c3ccsc3)cc21 (stereo unspecified)	nt	nt	nt	i	i
Cn1c(SCc2ccccc2[N+](=O)[O-])nnc1-c1cccnc1	i	i	i	i	i
CCCCNC(=O)C1(C)CCCCN1C(=O)c1ccno1 (stereo unspecified)	nt	nt	nt	i	i
O=C(O)c1ccccc1N/N=C/c1c(Sc2nnnn2-c2ccccc2)nc2ccccn2c1=O	12	i	i	i	i
Cc1ccc(S(=O)(=O)N2CCOC23CCN(S(=O)(=O)c2cccs2)CC3)cc1	12	i	nt	i	i
O=C(Nc1ccc(Cl)cc1)Nc1ccccc1C(=O)O	i	i	i	i	i
Cc1ccc(NC(=O)c2cccc(NC(=O)/C=C/c3ccco3)c2)cc1C	15	i	i	i	i
CN(CC(=O)Nc1cccc(F)c1)C(=O)c1cn(-c2ccccc2)nc1-c1cccs1	23.0	i	i	i	i
NC(=S)N/N=C/c1c(O)c(Br)cc2oc3c(c12)CCCC3	10	i	i	i	i
COc1ccc(-c2cc(C(=O)N(C)Cc3nc4ccccc4c(=O)[nH]3)c3ccccc3n2)cc1OC	i	i	nt	i	i
O=[N+]([O-])c1ccc(N/N=C/c2ccc(O)c(O)c2O)c(S(=O)(=O)N2CCOCC2)c1	23	i	i	i	i
COc1ccc(Cl)cc1Nc1nc(N)c2ccccc2n1	16	i	i	i	i
Cc1cc([N+](=O)[O-])nn1CC(=O)Nc1sc2c(c1C(N)=O)CCCC2	i	i	i	i	i
COc1cc(NC(=O)c2cnc(N)s2)cc(C(=O)Nc2cccc(C(F)(F)F)c2)c1	37	i	i	i	i
COc1ccc(C(=O)c2c(-c3ccc(OC)cc3)oc3ccccc23)cc1	i	i	nt	i	i
CCOc1ccc(-c2n[nH]c(C)c2Oc2ccc(OC)cc2)c(O)c1	12	i	i	i	i
CC1(C(=O)NCc2ccccc2)CSCC(=O)N1Cc1cccs1 (stereo unspecified)	nt	nt	nt	nt	i
COc1ccc(S(=O)(=O)N2CCc3ccccc3C2)cc1OC	14	i	i	i	i
N#CC1C(=O)NC(=O)CC12CCCCC2 (stereo unspecified)	i	nt	nt	i	i
CC(C)NC(=O)C1(C)CN(S(C)(=O)=O)CC(=O)N1CCCn1ccnc1 (stereo unspecified)	nt	nt	nt	nt	i
NS(=O)(=O)c1cccc(NC(=O)COC(=O)CCc2ccccc2)c1	i	i	i	i	i
Cc1c(C(=O)c2ccc(Cl)c(Cl)c2)cnc2cc3c(cc12)OCO3	i	i	i	i	i
CCN(CC)C(=O)c1cccc(-c2csc(C(O)c3ccc(F)c(F)c3)n2)c1 (stereo unspecified)	nt	nt	nt	i	i
CCOC(=O)c1sc(NC(=O)c2ccc(C)s2)cc1C	i	i	i	i	i
Cc1nc2c(C)cccc2cc1C(=O)N/N=C/c1cccnc1	14	i	i	i	i
SMILES	GRIN3A LBD mod	beta cell repl	p-CIP stab down	FAS TE block	MPTP inh
C(=NN=C1c2ccccc2-c2ccccc21)c1c[nH]c2ccccc12	17	nt	nt	i	i
CS(=O)(=O)c1ccc(C(=O)Nc2cccc(-c3nc4ccccc4[nH]3)c2)cc1	13	i	i	i	i
CCOC(=O)[C@H]1[C@H]2COc3cc(OC)ccc3[C@@H]2N2C(=O)c3cc(OC)ccc3NC(=O)[C@@]12C	i	i	nt	i	i
COc1cccc(NC(=O)CCC2CCN(C(=O)C(OC)c3ccccc3)CC2)c1 (stereo unspecified)	nt	nt	nt	i	i
CCCCOc1ccc(/C=C/C(=O)Nc2ccc(C(N)=O)cc2)cc1	21.5	i	i	i	i
O=C(N/N=C/c1ccc(Cl)cc1)Nc1ccccc1	13.4	i	i	i	i
CCOC(=O)C1CCCN(S(=O)(=O)c2ccc3c(c2)CC(C)N3C(=O)C2CC2)C1 (stereo unspecified)	i	i	i	i	i
Cc1ccc(C)c(N2CCN(C(=O)CCc3nc(-c4cccc(Br)c4)no3)CC2)c1	i	nt	nt	i	i
O=C(Nc1cccc(Cl)c1)OCCOc1ccccc1	15	nt	i	i	i
O=C(Nc1ccc(Cl)cc1)c1ccc(S(=O)(=O)N2CCOCC2)cc1	14.5	i	i	i	i
COc1ncnc2c1ncn2CCCN1CCN(c2ncccn2)CC1	nt	nt	nt	i	i
COc1ccc(NC(=O)c2cc(-c3ccccc3O)n[nH]2)cc1Cl	26	i	i	i	i
CC(C)Cc1nnc(NC(=O)c2ccc(S(=O)(=O)N3CCCC3)cc2)s1	i	i	nt	i	i
CC(=O)Nc1ccc(S(=O)(=O)Nc2nc3ccccc3nc2Nc2ccc(O)cc2)cc1	17	i	i	i	i
CC(C)(C)C(=O)Nc1ccc(S(=O)(=O)N2CCC(c3nc4ccccc4[nH]3)CC2)cc1	20	i	nt	i	i
O=C(O)c1nc2nc(Cl)c(Cl)nc2[nH]1	14	i	i	i	i
Oc1ccccc1C1CC(c2cccs2)=NC(c2ccc(Cl)cc2)N1 (stereo unspecified)	10	i	i	i	i
CCOC(=O)[C@H]1[C@H]2COc3cc(OC)ccc3[C@@H]2N2C(=O)c3cc(F)ccc3NC(=O)[C@@]12C	i	i	nt	i	i
Cc1ccc(NC(=O)CNC(=O)c2ccco2)nc1	i	i	i	i	i
O=C(CCC(=O)OCCOc1ccccc1)OCCOc1ccccc1	nt	nt	nt	i	i
COc1ccc(CCNC(=O)/C(C#N)=C/c2ccc(OCC(=O)NCC3CCCO3)cc2)cc1OC (stereo unspecified)	14	i	i	i	i
CS(=O)(=O)c1ccc(C(=O)Nc2ccc(-c3nc4ccccc4[nH]3)cc2)cc1	32	i	i	i	i
COc1ccc(OCC(O)Cn2c(Nc3cccc(C)c3)nc3c2c(=O)n(C)c(=O)n3C)cc1 (stereo unspecified)	i	i	i	i	i
CCOC(=O)/C(C#N)=C/c1c(Oc2cc(C)cc(C)c2)nc2ccccn2c1=O	15	i	i	i	i
C=CCC[C@@H](Cc1ccc(F)cc1)C(=O)OC[C@H](Cc1c[nH]c2ccccc12)NC(=O)[C@@H](CC=C)CC(=O)N[C@H](CO)Cc1ccccc1	14.5	i	nt	i	i
COc1ccc(Nc2nc(-c3cccc([N+](=O)[O-])c3)nc3ccccc23)c(OC)c1	21	i	i	i	i
CCc1nc2c(OCC(N)=O)cccn2c1N(C)C(=O)C(C)C	nt	nt	nt	i	i

Assay outcomes deposited in PubChem by Sanford-Burnham Center for Chemical Genomics.
